The results in this text go back to PubChem BioAssay (NCI).

This is part of a sample that, as a whole, favours compounds with a hit. Of some 83,000 tested, about 20% had one in any assay.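 Plates (96-well) were seeded with cells, treated with compound at one concentration, and incubated for 48 hours before percent growth was determined.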 A number with no mark means an inactive call. The source made the active and inactive calls. The calls were made as follows: active = growth percent below 10; inactive = the rest.

Holding throughout (assay): NCI-60 one-dose screen, 48 h (100 = growth as untreated, 0 = no growth, -100 = all killed)
Common to all, as to conditions: 10 µM unless noted

The test system of experiment [1] is HCT-15 colon.
The test system of experiment [2] is HT29 colon.
Experiment [3] has as its system SNB-75 CNS.
Experiment [4] has as its system SNB-19 CNS.
In experiment [5] the test system is U251 CNS.
Experiment [6] has as its system PC-3 prostate.
For experiment [7], the system named is SK-MEL-5 melanoma.
Experiment [8] deals with UACC-62 melanoma.
Experiment [9] has as its system SK-MEL-28 melanoma.
In experiment [10] the test system is SK-MEL-2 melanoma.
Experiment [11] has as its system EKVX NSCLC.
Experiment [12] deals with SN12C renal.
Experiment [13] concerns UO-31 renal.
The subject of experiment [14] is TK-10 renal.
In experiment [15] the test system is ACHN renal.
The subject of experiment [16] is CAKI-1 renal.
Experiment [17] has as its system A498 renal.
Experiment [18] concerns CCRF-CEM leukemia.
Experiment [19] has as its system LOX IMVI melanoma.
Experiment [20] concerns MOLT-4 leukemia.

`CCCCOc1ccc(NC(=O)n2nc(N=NN(C)C)c3ccc(Cl)cc32)cc1`: the growth in [1] was 105%; in [2], 98.1%; in experiment [3], 89.1%; in experiment [4], 106%; in [5] it was 118%; in experiment [6], 88.5%. Besides, the growth in experiment [7] is 107%; in [8], 86.4%; in experiment [9] it was 106%; in experiment [10] it was 97.6%; in experiment [11], 102%; in [12], 93.5%. Further, the growth in experiment [13] is 65.7%; in experiment [14], 126%; in [15], 93.8%; in experiment [16], 90.7%; in experiment [17] it was 100%; in [18] it was 88.9%.
In the case of `COc1ccc(-n2ncn(CCCCCCn3cnn(-c4ccc(OC)cc4)c3=O)c2=O)cc1`, the growth in experiment [1] was 95.3%; in experiment [2], 101%; in experiment [3], 79.8%; in experiment [4] it was 90.3%; in [5], 94.3%; in experiment [6], 84.8%. Besides, the growth in [7] was 95.2%; in [8] it was 76.5%; in experiment [9] it was 98%; in experiment [10], 89.5%; in experiment [11] it was 85.8%; in [12], 90.6%. Besides, the growth in [13] is 72.5%; in experiment [14], 118%; in experiment [15], 87.5%; in experiment [16] it was 87.4%; in experiment [17] it was 101%; in [18], 87.8%.
`COc1ccc(/C=C2\COc3ccc(O)cc3C2=O)c(OC)c1`: the growth is 34.4% in [1]; 38.2% in experiment [2]; 47.5% in experiment [3]; 55.3% in [4]; 50.3% in experiment [5]; 57.2% in [6]. Also, the growth in experiment [8] is 50%; in [19], 45.4%; in experiment [9] it was 64%; in [10] it was 55.9%; in experiment [11] it was 70.5%; in experiment [12], 52.7%. Besides, the growth in experiment [13] was 74.9%; in [14], 91.9%; in experiment [15], 85.2%; in [16], 59.3%; in experiment [17], 92.4%; in experiment [18], 4.96% (active). Also, the growth in [20] was 36.8%.
In the case of `COc1ccc(Cn2cnc3cc(C(=O)Nc4cccc5ccccc45)ccc32)c(OC)c1`, the growth was 3.1% [30 µM] (active) in experiment [1]; 8.08% [30 µM] (active) in experiment [2]; 35.4% [30 µM] in experiment [3]; 21.5% [30 µM] in [4]; 17.5% [30 µM] in experiment [5]; 17.4% [30 µM] in [6]. In addition, the growth in experiment [8] is 14.8% [30 µM]; in experiment [19] it was 12.1% [30 µM]; in experiment [9], 60.6% [30 µM]; in experiment [10] it was 44.4% [30 µM]; in experiment [11], 37.9% [30 µM]; in [12], 7.29% [30 µM] (active). Moreover, the growth in [13] is 29.8% [30 µM]; in experiment [14], 76.8% [30 µM]; in experiment [15] it was 23.8% [30 µM]; in experiment [16], 18% [30 µM]; in experiment [17], -13.9% [30 µM] (active); in [18] it was 12.6% [30 µM]. In experiment [20], the growth was 6.04% [30 µM] (active).
As to `CC(=O)Nc1ccc(-c2cc3c(NCc4ccc(F)cc4)ncnc3s2)cc1`, the growth in experiment [1] was 88.8%; in experiment [2], 102%; in experiment [3], 70.1%; in [4], 57.8%; in experiment [5] it was 77.6%; in [6] it was 81%. Besides, the growth in [8] is 73%; in experiment [19], 82.4%; in [9], 93.5%; in experiment [10] it was 95.4%; in [11], 67.5%; in experiment [12], 72.6%. The growth in experiment [13] was 62.2%; in experiment [14] it was 70.5%; in experiment [15], 65.5%; in [16] it was 61.6%; in experiment [17], 61.9%; in experiment [18] it was 96.3%. Moreover, in experiment [20], the growth is 95.3%.
As to `Nc1c(-c2nc3ccccc3c(=O)[nH]2)nnn1-c1ccc(Cl)cc1`, the growth in experiment [1] was 93.1%; in experiment [2], 68.7%; in experiment [3] it was 24.7%; in [4], 76%; in experiment [5] it was 74.6%; in experiment [6], 85.3%. Moreover, the growth in experiment [7] is 92.6%; in [19], 107%; in [9] it was 81.1%; in experiment [10] it was 96.3%; in [11], 103%; in [12], 95.4%. Also, the growth was 48% in experiment [13]; 72.6% in [14]; 87% in experiment [15]; 70.2% in experiment [16]; 57.4% in experiment [17]; 90.2% in experiment [18]. For the same molecule, the growth in experiment [20] is 87.7%.
Turning to `Cc1nc2ccc(C(=O)NCc3cc(C(=O)O)c(C)o3)cc2nc1C`, the growth in experiment [1] was 105%; in experiment [2], 95.6%; in experiment [3], 79.4%; in experiment [4], 101%; in experiment [5] it was 96.8%; in [6], 90%. For the same molecule, the growth is 105% in [7]; 94.3% in experiment [19]; 103% in [9]; 102% in experiment [10]; 105% in experiment [11]; 96.5% in [12]. In addition, the growth in [13] is 82.8%; in [14], 97.6%; in experiment [15], 99.4%; in experiment [16], 86.2%; in [17] it was 106%; in experiment [18], 97.1%. Moreover, the growth in [20] is 106%.
As to `CC(=O)C(C(C)=O)c1nc2sc3cc(Cl)ccc3n2c(=N)c1C#N`, the growth was 94.2% in experiment [1]; 92.4% in experiment [2]; 41.2% in [3]; 78.8% in experiment [4]; 82.3% in experiment [5]; 65.2% in [6]. In addition, the growth was 74.6% in experiment [7]; 79.7% in experiment [19]; 103% in [9]; 86.8% in [10]; 70.7% in experiment [11]; 90% in experiment [12]. In addition, the growth is 58.4% in experiment [13]; 117% in [14]; 84% in [15]; 85.7% in experiment [16]; 84.5% in experiment [17]; 91.9% in experiment [18]. Moreover, the growth in [20] is 67%.
With `O=C(/C=C/C12c3ccccc3C(c3ccccc31)C1C(=O)NC(=O)C12)c1ccc(Cl)cc1` (stereo unspecified), the growth in [1] was -43.1% (active); in [2], 7.13% (active); in experiment [3] it was 8.43% (active); in experiment [4], 17.3%; in experiment [5], -10.9% (active); in [6] it was 21.7%. In addition, the growth in [7] was -61.5% (active); in experiment [19] it was -87.9% (active); in [9] it was -32.1% (active); in experiment [10] it was -7.61% (active); in [11] it was 17.8%; in experiment [12] it was -14.4% (active). For the same molecule, the growth in experiment [13] was -55.2% (active); in experiment [14] it was 12.6%; in [15] it was -44.8% (active); in experiment [16], 33.6%; in [18] it was 11.5%; in experiment [20], 11.1%.
On to `CCCCCCNCc1cc(C(C)(C)C)cc(CNCCCCCC)c1O`, for which the growth in [1] is -59.6% (active); in experiment [2] it was -86% (active); in [3], -62.1% (active); in [4] it was 9.11% (active); in [5], -88.4% (active); in experiment [6], 6.77% (active). For the same molecule, the growth was -98.2% (active) in experiment [7]; -88.8% (active) in experiment [19]; -88.8% (active) in experiment [9]; -7.07% (active) in experiment [10]; -47.9% (active) in experiment [11]; -42.2% (active) in experiment [12]. Moreover, the growth in [13] is -80.7% (active); in experiment [15], -84.2% (active); in experiment [16] it was 16.7%; in experiment [17], -7.12% (active); in experiment [18], -10.4% (active); in [20], -14.8% (active).
